From PubChem BioAssay AID652192 (Johns Hopkins Ion Channel Center, 2013)
Results with a measured potency or affinity are listed apart. Calls of active or inactive are those of the source.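 How the source made its calls: active means peak inhibition of the KCNQ2 potassium channel over 30% at some tested dose, with a fitted dose response curve; inactive means no inhibition at any dose, or no curve fitted.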

Each compound was assayed against Potassium voltage-gated channel subfamily KQT member 2 (Rattus norvegicus) (UniProt O88943) (assay: block of rat KCNQ2 potassium channel – cell-based, FluxOR thallium flux, concentration-response, selectivity assay for TASK1 inhibitor project, SAR follow-up (AID 652192)). Details: KCNQ2 cell line, FluxOR thallium flux fluorescence; series mostly up to 30 µM.
Sequence of Potassium voltage-gated channel subfamily KQT member 2 (Rattus norvegicus) (O88943 whole entry, looked up): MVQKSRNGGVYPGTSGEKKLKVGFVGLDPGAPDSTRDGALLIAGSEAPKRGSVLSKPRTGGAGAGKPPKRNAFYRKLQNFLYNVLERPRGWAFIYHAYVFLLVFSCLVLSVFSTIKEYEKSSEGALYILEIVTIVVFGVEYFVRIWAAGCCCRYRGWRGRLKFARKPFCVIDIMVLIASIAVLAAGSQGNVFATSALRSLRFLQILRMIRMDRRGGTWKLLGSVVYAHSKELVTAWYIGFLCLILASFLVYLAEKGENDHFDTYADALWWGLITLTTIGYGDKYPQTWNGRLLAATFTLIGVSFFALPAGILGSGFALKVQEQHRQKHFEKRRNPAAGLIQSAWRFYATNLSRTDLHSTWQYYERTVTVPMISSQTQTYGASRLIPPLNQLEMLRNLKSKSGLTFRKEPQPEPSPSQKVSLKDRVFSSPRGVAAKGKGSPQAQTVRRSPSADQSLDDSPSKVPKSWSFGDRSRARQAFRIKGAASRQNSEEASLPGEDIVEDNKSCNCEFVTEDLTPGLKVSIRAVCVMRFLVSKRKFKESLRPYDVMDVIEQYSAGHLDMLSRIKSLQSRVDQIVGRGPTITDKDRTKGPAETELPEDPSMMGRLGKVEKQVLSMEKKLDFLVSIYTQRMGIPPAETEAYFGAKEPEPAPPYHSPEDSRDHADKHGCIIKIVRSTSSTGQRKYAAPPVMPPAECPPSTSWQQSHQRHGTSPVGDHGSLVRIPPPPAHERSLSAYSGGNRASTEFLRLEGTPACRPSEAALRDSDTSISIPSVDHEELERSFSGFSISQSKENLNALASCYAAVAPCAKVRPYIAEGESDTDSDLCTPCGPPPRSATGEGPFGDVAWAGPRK

outcome, inactive:
O=C(Nc1cccc(NC(=O)c2ccco2)c1)c1ccccc1, COc1cccc(C(=O)Nc2cccc(NC(=O)c3ccccc3)c2)c1, O=C(Nc1cccc(NC(=O)c2ccccc2Cl)c1)c1ccccc1, CCOc1ccccc1NC(=O)c1cccc(NC(=O)CC2CCCC2)c1, CCOc1ccccc1NC(=O)c1cccc(C(=O)NC2CCCC2)c1, COc1cccc(C(=O)Nc2cccc(NC(=O)c3cccc(C)c3)c2)c1, CCOc1ccccc1NC(=O)c1cccc(NC(=O)c2ccccc2OC)c1, COc1ccc(CC(=O)NCc2ccccc2-c2ccccc2C(=O)NCc2ccc(F)cc2F)cc1, COc1ccccc1NC(=O)c1cccc(NC(=O)C2CCCCC2)c1, CCOc1ccccc1NC(=O)c1cccc(NC(=O)c2cccc(C)c2)c1, O=C(Nc1cccc(NC(=O)c2ccc(F)cc2)c1)c1ccccc1, CCOc1ccccc1NC(=O)c1cccc(NC(=O)CC2CCCCC2)c1, COc1ccc(C(=O)Nc2cccc(NC(=O)c3ccccc3)c2)cc1, CCOc1ccccc1NC(=O)c1cccc(NC(=O)c2cccc(OC)c2)c1
